In the library only some 9.3% were active in any assay of this set; here they are far more common.
ELG1 repair inh: ELG1-dependent DNA repair inhibition; HEK293T ELG1-luciferase reporter, luminescence, 16 h; DNA damage induced by 5-fluorouridine; actives 2.3% (n = 330,000); Potency, µM (highest dose often 46.1 µM), inactives show top-dose activity change, negative = inhibition, usual class: inhibitors; note: % is set by controls: 0 for no effect and ±100 for the full control effect; nearly all actives have a fitted effect of over 55% in size
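Luminescence from the luciferase reporter, measured 30 min after ONE-Glo reagent at room temperature, was the read-out. Beforehand, 2,000 cells per well were exposed for 16 hr at 37 °C to 5-fluorouridine together with compound or vehicle.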
SMN2 splice enh: enhancers of SMN2 splice variant expression; actives 2.8% (n = 210,000); HEK293 SMN2-luciferase splicing reporter, luminescence, 30-36 h; Potency, µM (highest dose often 46.1 µM), for the others: at the top dose activity change, positive = activation, hits mostly activators; note: % of control where 0% means no effect; nearly all actives have a fitted effect of over 55% in size
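HEK293 cells carry an SMN2 minigene-luciferase reporter in which exon 7 inclusion puts luciferase in frame. Cells were seeded at 2000 cells/well, attached for 10-12 hours, then exposed to compounds for 30-36 hours at 37C before ONE-Glo luminescence.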
Rab9 prom act: activates the Rab9 promoter; Huh7 Rab9 promoter-luciferase reporter, luminescence, 24 h; Potency, µM (highest dose often 9.22 µM), without a hit: at the top dose activation, negative = inhibition, usual class: activators; actives 2.8% (n = 320,000); AID 485297; note: % of control where 0% means no effect; nearly all actives have a fitted effect of over 60% in size
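Steps: seed 1500 Huh7 Rab9-luc cells per well, rest 2 h at 37 °C; add compound in DMSO; incubate 24 h; add luciferase reagent, 10 min ambient; read luminescence.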
ELG1 genotoxic: induces genotoxicity in HEK293T cells with luciferase-tagged ELG1; actives 1.3% (n = 330,000); HEK293T ELG1-luciferase reporter, luminescence, 16 h; Potency, µM (highest dose often 46 µM), without a hit: top-dose activity change, positive = activation, usual class: activators; note: % of control where 0% means no effect; nearly all actives have a fitted effect of over 60% in size
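Step 1: seed 2,000 HEK293T ELG1-luciferase cells per well. Step 2: add compound or DMSO, incubate 16 hr at 37 °C. Step 3: ONE-Glo, 30 min at room temperature, read luminescence.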
FLuc modulator: inhibits or activates purified firefly luciferase, miR-21 counter-screen | actives 6.9% (n = 360,000) | purified FLuc, Km substrates, luminescence inhibition | AID 588342 | Potency, µM (titrated, usually from 57.5 µM), inactives show top-dose activity change, negative = inhibition, usual class: inhibitors | P08659;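 note: plate controls were vehicle for no effect and reference inhibitor for full effect; nearly all actives have a fitted effect of over 55% in size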
Target sequence (P08659 whole entry, looked up): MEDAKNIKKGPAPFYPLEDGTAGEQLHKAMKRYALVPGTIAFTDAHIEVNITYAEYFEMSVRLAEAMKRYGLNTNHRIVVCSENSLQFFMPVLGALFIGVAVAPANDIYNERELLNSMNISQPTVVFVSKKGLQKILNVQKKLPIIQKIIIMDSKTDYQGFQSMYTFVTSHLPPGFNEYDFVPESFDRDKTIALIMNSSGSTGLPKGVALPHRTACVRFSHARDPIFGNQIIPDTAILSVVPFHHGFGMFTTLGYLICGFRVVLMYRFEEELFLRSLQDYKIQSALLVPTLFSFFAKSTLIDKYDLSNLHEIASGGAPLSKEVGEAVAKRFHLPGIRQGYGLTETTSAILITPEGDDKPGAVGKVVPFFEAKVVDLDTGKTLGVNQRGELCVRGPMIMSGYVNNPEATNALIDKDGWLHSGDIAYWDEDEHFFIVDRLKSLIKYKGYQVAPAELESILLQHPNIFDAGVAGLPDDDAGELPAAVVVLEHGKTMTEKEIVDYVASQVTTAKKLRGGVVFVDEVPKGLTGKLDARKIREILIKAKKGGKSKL
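Purified P. pyralis luciferase (10nM final) with 10uM D-luciferin and 10uM ATP (Km levels) in 50mM Tris acetate pH 7.5, 10mM Mg acetate, 0.01% Tween-20, 0.05% BSA; qHTS 6-point titration, ~60 µM downward; luminescence read.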
NPC1 promoter act: NPC1 promoter activation | Huh7 NPC1 promoter luciferase reporter, 24 h | Potency, µM (series often up to 9.22 µM), without a hit: at the top dose activation, hits mostly activators | actives 2.4% (n = 320,000); note: % of control where 0% means no effect; nearly all actives have a fitted effect of over 60% in size
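NPC1 promoter–luciferase Huh7 cells; 24 h compound; luminescence.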
* marks the source's active call; other numbers are inactive results; ? = inconclusive; / = no result given; [ ] = remark or other dose. Calls come from the whole dose curve; as a rule, active = well fitted curve in the direction sought with a large enough effect; inconclusive = small, poorly fitted or top-dose-only effect, or another doubt; inactive = no such curve, though single readings can be large; an effect the other way counts as inactive or inconclusive. Potency is the fitted concentration of half-maximal effect.

SMILES | ELG1 repair inh | SMN2 splice enh | Rab9 prom act | ELG1 genotoxic | FLuc modulator | NPC1 promoter act
CCN(Cc1ccc2c(c1)OCO2)C(=O)CSc1nc(C)nc2sc(C)c(C)c12 | 18µM* | / | 1% | -11% | 0% | -10%
Cc1cnc(C(=O)OCC(=O)c2c[nH]c3ccccc23)cn1 | 3% | / | 1% | 3% | -10% | -2%
CN(C)C(=O)c1ccc(-c2cc(C(F)(F)F)nn2C)s1 | ? | / | ? | ? | 15µM* | 3.5µM*
S=C(NCc1ccccc1)NCc1cccc(Cl)c1 | 12% | / | -4% | -1% | 0% | 0%
O=C(COC(=O)Cc1ccccc1F)Nc1ccc2c(c1)OCO2 | 3% | 10% | 1% | -2% | ? | -2%
CCCSc1nc(N)nc(-c2cccs2)c1C#N | ? | 17% | 16% | 14% | 21µM* | 3%
O=C(Cn1nnc(-c2cccs2)n1)NCCc1ccccc1 | ? | 14% | 0% | 0% | -6% | 5%
COC(=O)c1ccccc1NC(=O)CCCn1nc([N+](=O)[O-])c(Br)c1C | 9% | 2% | -1% | 27% | 1% | 1%
COc1ccc(C(=O)NCCn2cc(SCC(=O)NCC3CCCO3)c3ccccc32)cc1 (configuration not stated) | -8% | / | -1% | -4% | -12% | 1%
Cc1ccc(-c2ccc(/C=C(\C#N)C(N)=S)n2C)cc1 | ? | / | ? | 16% | 4.8µM* | ?
Cc1ccc(NC(=O)NCc2cccn2C)cc1C | ? | / | ? | ? | ? | 4µM*
COc1ccc2cc(-c3csc(-c4cccnc4)n3)ccc2c1 | ? | 13µM* | ? | 13µM* | 2.1µM* | 3.2µM*
CCN(C(=O)Cn1c(=O)n(Cc2ccccc2)c(=O)c2ccccc21)c1cccc(C)c1 | -6% | -15% | 8% | -5% | -2% | 6%
CC(=O)Nc1ccc(NC(=O)CCCn2nc(C)c3sc4ccccc4c3c2=O)cc1 | / | / | / | / | -6% | /
Cc1ccc(NC(=O)c2ccc(=O)[nH]c2)cc1S(=O)(=O)N1CCCCCC1 | 16µM* | / | / | -3% | / | /
COc1ccc2nc(NC(=O)CCc3ccc(OC)c(OC)c3)sc2c1 | -5% | 12% | 10% | 10% | -9% | 2%
COc1ccc(CC(=O)Nc2nc3ccccc3[nH]2)cc1 | 30% | / | 23% | -1% | -2% | 30%
COc1ccc(NC(=O)CCCn2c(=O)c3cccn3c3cccnc32)cc1Cl | / | / | / | / | -2% | /
COc1cccc(C(=O)Nc2ccc(-c3cn4cccnc4n3)cc2)c1OC | / | -10% | / | / | -6% | /
O=C(CCCc1ccccc1)c1ccc2c(c1)OCCO2 | ? | -41% | -21% | ? | 0.076µM* | -28%
Cc1cc(/C=C\c2ccccc2)nc2ccccc12 | ? | / | ? | ? | 1.5µM* | 23%
COc1ccc(Br)cc1CNCCSc1nnnn1C | 6% | -6% | -2% | 0% | 4% | 23%
COc1ccc(-n2nc(C(=O)NCC(=O)NCc3ccco3)c3ccccc3c2=O)cc1 | -7% | / | -9% | -1% | 0% | 0%
C=C1C(=O)[C@@]23[C@H](O)C[C@@H]4C(C)(C)CC[C@H](O)[C@]4(C)[C@@H]2C[C@H](O)[C@@H]1[C@H]3O | 16µM* | -57% | -39% | -9% | 2% | -26%
Nc1cccc2cc(-c3ccccc3)oc12 | ? | / | ? | ? | 4.8µM* | 4µM*
SMILES | ELG1 repair inh | SMN2 splice enh | Rab9 prom act | ELG1 genotoxic | FLuc modulator | NPC1 promoter act
COc1ccc(CCNC(=O)c2ccc3c(c2)OCCO3)cc1 | ? | ? | 3.2µM* | ? | 9.5µM* | ?
CCn1cc(C(=O)NCCC(C)C)c(=O)c2cc(S(=O)(=O)N3CCCCC3)ccc21 | 7% | / | -2% | -5% | 1% | -10%
CCOc1ccc2nc(NC(=O)CCC(=O)c3cccs3)sc2c1 | ? | 13µM* | 4.5µM* | 10µM* | 1.9µM* | 3.2µM*
COc1cc2nc(C)sc2cc1SC | 15% | 7% | 10% | -7% | -17% | 4%
Nc1c(-c2ccc(Cl)cc2)cnn1-c1ccccc1 | ? | / | 0.89µM* | 6.5µM* | 4.8µM* | 2.2µM*
COc1ccc2nc(NC(=S)N(C)C)sc2c1 | ? | -18% | 0.63µM* | 0.82µM* | 1.9µM* | 0.71µM*
Nc1nc(CSc2n[nH]c(-c3ccccc3)n2)nc(Nc2ccccc2)n1 | ? | -35% | -1% | -18% | -10% | -2%
COc1ccc(C(=O)n2c(SC)nc3cc4c(cc32)OCCO4)cc1 | ? | 9% | 29% | ? | 19µM* | 17%
COc1ccccc1-c1c(C)nn2c(N)c(-c3ccccc3)cnc12 | ? | / | 15% | 0% | 19µM* | 12%
COc1ccc(OC)c(C(=O)COC(=O)c2c(OC)cccc2OC)c1 | ? | -15% | 4% | 2% | 3% | -4%
Cc1cc(F)ccc1NC(=O)CCc1c(C)nn(-c2ccc(N3CCCCC3)nn2)c1C | 4% | / | 0% | -5% | ? | -3%
CCOc1ccc(N2Cc3ccccc3C2)cc1 | ? | ? | 3.5µM* | 23µM* | 12µM* | ?
Cc1ccc2oc(C(=O)Nc3nonc3C)c(C)c2c1 | ? | / | 3.2µM* | ? | 7.6µM* | ?
CCOc1ncccc1C(=O)Nc1ccc(OC)c(S(=O)(=O)N2CCCCC2)c1 | ? | -22% | -2% | 1% | 5% | -7%
COc1ccc2c(c1)-c1c(ssc1=S)C(C)(C)N2 | 2.6µM* | -4% | 1% | -12% | -23% | 8%
Cc1ccc(CNC(=O)Nc2ccc(Cl)cc2)cc1 | ? | / | 4µM* | ? | -8% | ?
Nc1c(Cl)cc(Cl)cc1C(=O)OCC(=O)N1CCOCC1 | 2% | ? | 7% | 2% | 6% | -1%
Cc1ccc(CNC(=O)CNC(=O)[C@@H]2Cc3ccccc3CN2)cc1 | ? | / | 3% | 0% | 1% | 1%
CCOC(=O)COc1ccc2cc(C(=O)OCC)c(=O)oc2c1 | 2% | -1% | 3% | 4% | 2% | -5%
Cc1cccc(-c2nn(-c3ccccc3)cc2C(=O)N(C)CC(=O)Nc2ccc(N3CCOCC3)cc2)c1 | 12µM* | / | -3% | -4% | -5% | 1%
N#Cc1c(/N=C/c2cccnc2)sc2c1CCCC2 | 0% | / | -4% | 3% | 2.7µM* | -3%
O=C1CC(SCCO)C(=O)N1c1ccc(Oc2ccccc2)cc1 (configuration not stated) | 7% | 9% | 21% | 5% | 21µM* | 23%
O=C(/C=C/c1ccc(OCc2ccccc2)c(OCc2ccccc2)c1)c1cccnc1 | 23% | -28% | -11% | -1% | -3% | -6%

High-throughput results as filed in PubChem.
